Bioassay records as filed in PubChem.
The list is not random: actives were taken first. Their share in the collection is about 6.7%.
C diff growth – C. difficile growth inhibition; growth activity, negative = inhibition, % at 16 µg/mL (by protocol); Clostridium difficile clinical isolate growth, OD600, 24 h; stronger effect = lower value; 86,000 compounds, 0.25% hits; AID 1259249;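 active = mean growth activity at or below -80% and every replicate also at or below -80%; inconclusive = mean at or below -80% but some replicate above -80%; inactive = mean growth activity above -80%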;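 note: 0% = DMSO wells and -100% = levofloxacin 16 µg/mL wells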
T cruzi growth-1 – blocks T. cruzi growth in NIH3T3 culture; T. cruzi beta-gal in NIH3T3, GalScreen luminescence, 90 h; 77,000 compounds, 5.9% hits; inhibition, % at 8.34 µM;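 active = mean inhibition above about 93%, with at least 55% of replicates each passing it, limit read from the data, passing the limit was not always enough; inconclusive = only one of those two conditions holds; inactive = neither condition holds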
Pf Dd2 inh – inhibitors of Plasmodium falciparum Dd2 growth. P. falciparum Dd2 growth, SYBR Green, 72 h; stronger effect = lower value. activity change, % at 10 µM. 94,000 compounds, 2.3% hits. AID 1159554; in the data active = activity change below about -80%; inconclusive = no clear call, values can overlap the other calls
T cruzi growth-2 – Trypanosoma cruzi proliferation inhibition; 5,600 compounds, 72% hits; inhibition, % at 8.35 µM; T. cruzi beta-gal in NIH3T3, GalScreen luminescence, 90 h; shares compounds with T cruzi growth-1;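 active = mean replicate inhibition above about 95% and at least 55% of replicates individually reaching it, limit read from the data; inconclusive = only one of the two criteria is met; inactive = neither criterion is met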
T cruzi growth-3 – Trypanosoma cruzi proliferation inhibition | shares compounds with T cruzi growth-1 | T. cruzi beta-gal in NIH3T3, GalScreen luminescence, 90 h | inhibition, % at 2.09 µM | 5,600 compounds, 21% hits;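 active = mean inhibition above about 95%, with at least 55% of replicates also reaching it, limit read from the data; inconclusive = meets just one of the two conditions; inactive = meets neither condition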;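 note: plate controls were neutral control median for no effect and positive control median for full effect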
NIH3T3 tox – NIH/3T3 (mouse) viability loss; shares compounds with T cruzi growth-1; cytotoxicity (signal decrease), % at 8.35 µM; 5,600 compounds, 14% hits; NIH/3T3 viability, CellTiter-Glo ATP luminescence, 90 h;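 active = mean signal decrease across replicates above about 35% based on untreated-well scatter, with enough replicates individually passing, limit read from the data; inconclusive = no rule stated though some were filed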;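 note: 0% = median of neutral control wells and 100% = median of positive control wells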
NIH3T3 tox 2 – kills mouse NIH/3T3 fibroblasts; inhibition, % at 24.9 µM; NIH/3T3 viability, CellTiter-Glo ATP luminescence, 90 h; 5,600 compounds, 56% hits; AID 651744; shares compounds with T cruzi growth-1;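 active = mean loss of cell viability signal at or above a set limit, and enough replicates individually reaching it; inconclusive = meets only the mean limit or only the replicate share; inactive = meets neither condition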;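 note: 0% = median of neutral control wells and 100% = median of positive control wells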
The depositor's hits bear a star; ? = inconclusive; · = no result given; ! = a repeat was not active.

SMILES	C diff growth	T cruzi growth-1	Pf Dd2 inh	T cruzi growth-2	T cruzi growth-3	NIH3T3 tox	NIH3T3 tox 2
COC(=O)C[C@@H]1CC[C@H]2NC[C@@H](O)COC[C@@H]2O1	5	61	4	·	·	·	·
O=C(Cc1ccncc1)N1CCCCN2[C@H](C1)[C@H](c1ccc(C#Cc3ccccc3F)cc1)[C@@H]2CO	0	24	-49	·	·	·	·
N#Cc1cccc(-c2ccc([C@@H]3[C@H](CO)N4CCCCN(C(=O)Cc5cccnc5)C[C@@H]34)cc2)c1	2	83	-13	·	·	·	·
COc1ccc(OC(=O)N(C)C[C@@H]2OCc3ccccc3-c3c(n(C)c4ccccc34)C(=O)N([C@@H](C)CO)C[C@H]2C)cc1	-2	·	-68	·	·	·	·
C/C=C/c1ccc(C2[C@@H]3CN(Cc4cccc(F)c4)C[C@H]2N3)cc1 (some centres undefined)	70	·	-88*!	·	·	·	·
COc1ccc(-c2ccc([C@H]3[C@@H](CO)N4CCCCN(C(=O)Cc5ccccc5)C[C@H]34)cc2)cc1	-1	91	-23	·	·	·	·
CC(C)CC#Cc1ccc([C@@H]2[C@@H](CO)N3CCCCN(C(=O)Cc4ccccn4)C[C@H]23)cc1	-10	88	0	·	·	·	·
COc1ccc(C#Cc2ccc([C@H]3[C@@H](CO)N4CCCCN(C(=O)Cc5ccccc5)C[C@H]34)cc2)cc1	-3	77	-71	·	·	·	·
COC(=O)[C@@H]1[C@@H](CO)[C@@H]2Cn3c(ccc(C4=CCCC4)c3=O)[C@H]1N2S(=O)(=O)c1cn(C)cn1	0	9	11	·	·	·	·
COc1ccc(-c2ccc([C@@H]3[C@@H](CO)N4CCCCN(C(=O)Cc5ccccc5)C[C@@H]34)cc2)cc1	3	75	3	·	·	·	·
COc1ccc(C#Cc2ccc([C@H]3[C@H]4CN(C(=O)Cc5cccnc5)CCCCN4[C@H]3CO)cc2)cc1	10	104*	19	104*	73	29	99*
COc1cccc(-c2ccc([C@@H]3[C@H]4CN(C(=O)Cc5ccncc5)CCCCN4[C@H]3CO)cc2)c1	-5	114*	-10	94	26	7	28
O=C(Cc1ccccc1)N1CCCCN2[C@H](C1)[C@@H](c1ccc(-c3ccccc3)cc1)[C@@H]2CO	50	-2	-26	·	·	·	·
C[C@@H]1CN([C@H](C)CO)C(=O)c2c(c3ccccc3n2C)-c2ccccc2CO[C@@H]1CN(C)C(=O)Oc1ccccc1	4	·	-72	·	·	·	·
COc1ccc(C#Cc2ccc([C@@H]3[C@H]4CN(C(=O)Cc5ccncc5)CCCCN4[C@H]3CO)cc2)cc1	49	106*	-59	92	73	28	100*
Cc1ccccc1-c1ccc([C@H]2[C@@H](CO)N3CCCCN(C(=O)Cc4ccccn4)C[C@@H]23)cc1	-15	103*	6	97*	85	23	?
N#Cc1cccc(-c2ccc([C@H]3[C@H](CO)N4CCCCN(C(=O)Cc5cccnc5)C[C@@H]34)cc2)c1	0	109*	-7	103*	57	17	55*
COC(=O)[C@@H]1N[C@@H]2c3ccc(C4=CCCC4)c(=O)n3C[C@@H]2[C@H]1CO	-1	-29	·	·	·	·	·
O=C(Cc1ccccn1)N1CCCCN2[C@H](CO)[C@@H](c3ccc(-c4ccccc4F)cc3)[C@@H]2C1	8	25	-34	·	·	·	·
Cc1ccccc1-c1ccc([C@H]2[C@@H](CO)N3CCCCN(C(=O)Cc4ccccn4)C[C@H]23)cc1	-10	93	-6	·	·	·	·
O=C(Cc1ccccn1)N1CCCCN2[C@@H](CO)[C@@H](c3ccc(-c4ccc(F)cc4)cc3)[C@@H]2C1	5	?	-48	73	60	1	41*
Cc1cccc(S(=O)(=O)N2[C@@H]3c4ccc(-c5ccc(F)cc5)c(=O)n4C[C@H]2[C@H](CO)[C@H]3C(=O)O)c1	·	0	·	·	·	·	·
O=C(Cc1ccccn1)N1CCCCN2[C@H](CO)[C@H](c3ccc(C#Cc4ccccc4)cc3)[C@@H]2C1	-18	116*	-71	109*	70	36*	46*
COc1ccc(-c2ccc([C@@H]3[C@H](CO)N4CCCCN(C(=O)Cc5ccncc5)C[C@@H]34)cc2)cc1	-4	99*	-15	98*	62	1	29*
Cc1ccc(OC(=O)N(C)C[C@H]2OCc3ccccc3-c3c(n(C)c4ccccc34)C(=O)N([C@H](C)CO)C[C@@H]2C)cc1	14	·	-87*	·	·	·	·
SMILES	C diff growth	T cruzi growth-1	Pf Dd2 inh	T cruzi growth-2	T cruzi growth-3	NIH3T3 tox	NIH3T3 tox 2
COCC(=O)N1[C@@H]2c3ccc(C4=CCCC4)c(=O)n3C[C@H]1[C@H](CO)[C@H]2C(=O)OC	1	34	19	·	·	·	·
COC(=O)[C@H]1[C@H](CO)[C@H]2Cn3c(ccc(-c4cccc(C(=O)N(C)C)c4)c3=O)[C@@H]1N2CC1CC1	-2	·	20	·	·	·	·
O=C(O)[C@H]1[C@H](CO)[C@H]2Cn3c(ccc(-c4ccccc4F)c3=O)[C@@H]1N2C(=O)Nc1ccccc1	-4	62	·	·	·	·	·
COC(=O)[C@H]1[C@H](CO)[C@H]2Cn3c(cccc3=O)[C@@H]1N2C(=O)C1CCCC1	-1	32	-17	·	·	·	·
COc1ccc(-c2ccc([C@@H]3[C@@H](CO)N4CCCCN(C(=O)Cc5ccccc5)C[C@H]34)cc2)cc1	1	?	-79	97*	55	32	105*
N#Cc1cccc(-c2ccc([C@H]3[C@@H](CO)N4CCCCN(C(=O)Cc5cccnc5)C[C@H]34)cc2)c1	-3	88	2	·	·	·	·
N#Cc1cccc(-c2ccc([C@@H]3[C@@H](CO)N4CCCCN(C(=O)Cc5ccncc5)C[C@H]34)cc2)c1	5	108*	-16	52	-8	14	37*
COc1ccc(C#Cc2ccc([C@H]3[C@H](CO)N4CCCCN(C(=O)Cc5cccnc5)C[C@@H]34)cc2)cc1	21	113*	-70	106*	102*	43*	105*
Cc1cccc(S(=O)(=O)N2[C@@H]3Cn4c(ccc(-c5cccc(F)c5)c4=O)[C@H]2[C@@H](C(=O)O)[C@@H]3CO)c1	0	-14	3	·	·	·	·
N#Cc1cccc(-c2ccc([C@H]3[C@H](CO)N4CCCCN(C(=O)Cc5ccccc5)C[C@@H]34)cc2)c1	3	102*	7	90	59	28	42*
COc1ccc(C#Cc2ccc([C@H]3[C@@H](CO)N4CCCCN(C(=O)Cc5ccncc5)C[C@H]34)cc2)cc1	0	109*	-69	108*	86	23	106*
C/C=C/c1ccc(C2[C@@H]3CN(Cc4ccccn4)C[C@H]2N3)cc1 (some centres undefined)	1	·	-13	·	·	·	·
COC(=O)[C@H]1[C@H](CO)[C@H]2Cn3c(ccc(-c4ccccc4)c3=O)[C@@H]1N2CC1CCOCC1	-6	-22	11	·	·	·	·
